Compounds without any hit were thinned out: in the full panel of roughly 79,000, 15% have a hit. The source made the active and inactive calls. Cut-off read from the data, not from the text of the source: active = growth inhibition above about 70%; inactive = the rest.
What was measured:
[1] = NCI Yeast Anticancer Drug Screen. Data for the rad52 strain (AID 147);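 note: 0% = growth of vehicle-treated control cultures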; conditions: S. cerevisiae rad52 mutant growth inhibition, active compounds read high
Method in brief: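 Here a repair-compromised yeast strain receives each compound; its growth is then quantified and normalised to vehicle-only controls.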

[2] = NCI Yeast Anticancer Drug Screen. Data for the rad50EPP+ strain (AID 151);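 note: 0% = growth of vehicle-treated control cultures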; conditions: S. cerevisiae rad50 mutant strain, active compounds read high
Method in brief: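 Read-out is yeast growth inhibition relative to vehicle; cells used were the rad50EPP+ strain.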

[3] = NCI Yeast Anticancer Drug Screen. Data for the mgt1 strain (AID 153); conditions: S. cerevisiae mgt1 mutant growth inhibition, active compounds read high
Method in brief: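 Measured: inhibition of mgt1 yeast growth by compound, normalized to vehicle-treated cultures.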

[4] = NCI Yeast Anticancer Drug Screen. Data for the rad50 strain (AID 155);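 note: 0% = growth of vehicle-only cultures of the same strain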; conditions: S. cerevisiae rad50 strain growth inhibition, active compounds read high
Method in brief: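 Genetically altered yeast (DNA repair pathway); compound treatment; growth inhibition vs vehicle ctrl.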

[5] = NCI Yeast Anticancer Drug Screen. Data for the mec2-1 strain (AID 157); conditions: S. cerevisiae mec2-1 strain, active compounds read high
Method in brief: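 Using mec2-1 yeast: add compound, measure growth, express inhibition versus vehicle-treated cultures.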

[6] = NCI Yeast Anticancer Drug Screen. Data for the rad14 strain (AID 159);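 note: 0% = growth of vehicle-treated control cultures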; conditions: S. cerevisiae rad14 strain growth inhibition, active compounds read high
Method in brief: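 Test compounds were applied to a repair-deficient yeast strain. Its growth was then compared with that of cultures given vehicle alone, and inhibition was expressed relative to those controls.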

[7] = NCI Yeast Anticancer Drug Screen. Data for the sgs1 mgt1 strain (AID 161);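 note: 0% = growth of cultures given vehicle only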; conditions: S. cerevisiae sgs1 mgt1 strain, active compounds read high
Method in brief: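 This yeast growth screen uses a strain with defined DNA-repair lesions; compound-treated growth is compared with vehicle-treated growth.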

[8] = NCI Yeast Anticancer Drug Screen. Data for the CLN2oe strain (AID 163);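 note: 0% = growth of vehicle-only control cultures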; conditions: S. cerevisiae CLN2oe strain, active compounds read high
Method in brief: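 Whole-cell yeast growth assay. A strain engineered for altered cell-cycle control received compound, and inhibition relative to vehicle-treated cultures was recorded.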

[9] = NCI Yeast Anticancer Drug Screen. Data for the cln2 rad14 strain (AID 165);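 note: 0% = growth equal to vehicle treated cultures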; conditions: S. cerevisiae cln2 rad14 strain, active compounds read high
Method in brief: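 Yeast strain cln2 rad14, bearing defects in cell cycle control and DNA repair, serves as the test system; values reflect growth inhibition compared with vehicle.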

[10] = NCI Yeast Anticancer Drug Screen. Data for the bub3 strain (AID 167); conditions: S. cerevisiae bub3 mutant strain, active compounds read high
Method in brief: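 Yeast carrying a defined mutation is treated with each compound, and growth is compared with that of vehicle-exposed cells to give inhibition.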

[11] = NCI Yeast Anticancer Drug Screen. Data for the wt2 strain (AID 169);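 note: 0% = growth of vehicle-treated yeast cultures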; conditions: S. cerevisiae wt2 strain growth inhibition, active compounds read high
Method in brief: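 Treated yeast vs. vehicle-treated yeast: growth inhibition determined.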

[12] = NCI Yeast Anticancer Drug Screen. Data for the mlh1 strain (AID 171);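 note: 0% = growth of vehicle-treated control cultures of the same strain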; conditions: S. cerevisiae mlh1 strain growth inhibition, active compounds read high
Method in brief: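 A yeast strain with a defined genetic lesion serves as the test organism. Cultures receive compound or vehicle, and growth is measured.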

[13] = NCI Yeast Anticancer Drug Screen. Data for the sgs1 strain (AID 173);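 note: 0% = growth of vehicle-only control cultures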; conditions: S. cerevisiae sgs1 mutant, active compounds read high
Method in brief: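 A genetically defined yeast mutant is incubated with the test compound, and its growth is compared to that of the same strain given vehicle.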

[14] = NCI Yeast Anticancer Drug Screen. Data for the mlh1 rad18 strain (AID 175); conditions: S. cerevisiae mlh1 rad18 strain growth inhibition, active compounds read high
Method in brief: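 Steps: expose repair-defective yeast to compound; measure growth; express inhibition against vehicle-treated controls.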

[15] = NCI Yeast Anticancer Drug Screen. Data for the rad18 strain (AID 177); conditions: S. cerevisiae rad18 mutant growth inhibition, active compounds read high
Method in brief: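 Measured value is growth inhibition of a yeast strain bearing a DNA repair alteration, referenced to vehicle-treated cells.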

[16] = NCI Yeast Anticancer Drug Screen. Data for the wt1 strain (AID 149);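 note: 0% = growth of vehicle-treated wt1 cultures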; conditions: S. cerevisiae wt1 strain (SPY 50644) growth inhibition, active compounds read high
Method in brief: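 wt1 yeast, compound-treated; % growth inhibition vs vehicle control.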

[17] = at 5.0 µM (retest, dose inferred, filed as 0.5)
[18] = at 50.0 µM (retest, dose inferred, filed as 5.0)

Measured: growth inhibition

COC1/C=C\C=C(/C)C(=O)NC2=CC(=O)C(=O)C(=C2O)CC(C)CC(OC)C(O)C(C)/C=C(\C)C1OC(N)=O (stereo unspecified)
active: [1]; at 11.0 µM 94% | [1]; at 33.0 µM 98% | [1]; at 100.0 µM 97% | [3]; at 11.0 µM 90% | [3]; at 33.0 µM 96% | [3]; at 100.0 µM 95% | [4]; at 11.0 µM 94% | [4]; at 33.0 µM 96% | [4]; [18] 94% | [4]; at 50.0 µM 87.5% | [4]; at 100.0 µM 95% | [5]; at 11.0 µM 94% | [5]; at 33.0 µM 96% | [5]; [18] 97% | [5]; at 50.0 µM 89.8% | [5]; at 100.0 µM 95% | [6]; at 11.0 µM 91% | [6]; at 33.0 µM 95% | [6]; at 100.0 µM 95% | [7]; [18] 95% | [7]; at 50.0 µM 89.8% | [8]; at 11.0 µM 94% | [8]; at 33.0 µM 95% | [8]; at 100.0 µM 94% | [9]; [18] 96% | [9]; at 50.0 µM 77.8% | [10]; at 11.0 µM 93% | [10]; at 33.0 µM 96% | [10]; [18] 97% | [10]; at 50.0 µM 86.2% | [10]; at 100.0 µM 95% | [11]; at 11.0 µM 89% | [11]; at 33.0 µM 96% | [11]; at 100.0 µM 96% | [12]; at 11.0 µM 89% | [12]; at 33.0 µM 94% | [12]; at 100.0 µM 94% | [13]; at 11.0 µM 91% | [13]; at 33.0 µM 96% | [13]; at 100.0 µM 95% | [14]; [18] 92% | [14]; at 50.0 µM 83.2% | [15]; at 11.0 µM 91% | [15]; at 33.0 µM 96% | [15]; at 100.0 µM 95%
inactive: [1]; at 1.2 µM 24% | [1]; at 3.7 µM 32% | [2]; at 1.2 µM 15% | [2]; at 3.7 µM 2% | [2]; at 11.0 µM 3% | [2]; at 33.0 µM 7% | [2]; at 100.0 µM 46% | [3]; at 1.2 µM -10% | [3]; at 3.7 µM 28% | [4]; at 1.2 µM 17% | [4]; at 3.7 µM 40% | [4]; [17] -17% | [5]; at 1.2 µM -12% | [5]; at 3.7 µM 50% | [5]; [17] 56% | [6]; at 1.2 µM -13% | [6]; at 3.7 µM -10% | [7]; [17] 13% | [8]; at 1.2 µM -32% | [8]; at 3.7 µM 34% | [9]; [17] 45% | [10]; at 1.2 µM -6% | [10]; at 3.7 µM 51% | [10]; [17] 67% | [11]; at 1.2 µM 6% | [11]; at 3.7 µM 7% | [12]; at 1.2 µM -5% | [12]; at 3.7 µM 11% | [13]; at 1.2 µM 28% | [13]; at 3.7 µM 36% | [14]; [17] 33% | [15]; at 1.2 µM 12% | [15]; at 3.7 µM 3%

O=C1C(=C2CCCC2)CCC1CN1CCCCC1 (stereo unspecified)
active: [1]; at 100.0 µM 96% | [16]; at 100.0 µM 89% | [3]; at 100.0 µM 95% | [4]; at 50.0 µM 76.3% | [4]; at 100.0 µM 95% | [5]; at 33.0 µM 70% | [5]; at 100.0 µM 96% | [6]; at 100.0 µM 94% | [8]; at 100.0 µM 91% | [10]; at 33.0 µM 81% | [10]; [18] 80% | [10]; at 100.0 µM 97% | [11]; at 100.0 µM 93% | [12]; at 33.0 µM 84% | [12]; at 100.0 µM 97% | [13]; at 33.0 µM 87% | [13]; at 100.0 µM 97% | [14]; [18] 83% | [15]; at 33.0 µM 81% | [15]; at 100.0 µM 94%
inactive: [1]; at 1.2 µM 3% | [1]; at 3.7 µM 16% | [1]; at 11.0 µM 20% | [1]; at 33.0 µM 64% | [16]; at 1.2 µM 6% | [16]; at 3.7 µM 12% | [16]; at 11.0 µM 27% | [16]; at 33.0 µM 30% | [3]; at 1.2 µM -10% | [3]; at 3.7 µM 5% | [3]; at 11.0 µM 13% | [3]; at 33.0 µM 54% | [4]; at 1.2 µM 2% | [4]; at 3.7 µM 8% | [4]; [17] -3% | [4]; at 11.0 µM 9% | [4]; at 33.0 µM 60% | [4]; [18] 57% | [5]; at 1.2 µM -7% | [5]; at 3.7 µM -12% | [5]; [17] 6% | [5]; at 11.0 µM 9% | [5]; [18] 60% | [5]; at 50.0 µM 68.7% | [6]; at 1.2 µM 10% | [6]; at 3.7 µM 10% | [6]; at 11.0 µM 29% | [6]; at 33.0 µM 57% | [7]; [17] 9% | [7]; [18] 57% | [7]; at 50.0 µM 58.9% | [8]; at 1.2 µM -16% | [8]; at 3.7 µM 11% | [8]; at 11.0 µM -1% | [8]; at 33.0 µM 40% | [9]; [17] 4% | [9]; [18] 14% | [9]; at 50.0 µM 43.5% | [10]; at 1.2 µM 8% | [10]; at 3.7 µM 10% | [10]; [17] -21% | [10]; at 11.0 µM 18% | [10]; at 50.0 µM 55.6% | [11]; at 1.2 µM -17% | [11]; at 3.7 µM 2% | [11]; at 11.0 µM 11% | [11]; at 33.0 µM 68% | [12]; at 1.2 µM 0% | [12]; at 3.7 µM 0% | [12]; at 11.0 µM 13% | [13]; at 1.2 µM 34% | [13]; at 3.7 µM 30% | [13]; at 11.0 µM 63% | [14]; [17] -29% | [14]; at 50.0 µM 63.5% | [15]; at 1.2 µM 8% | [15]; at 3.7 µM 6% | [15]; at 11.0 µM 27%
